High-throughput results from PubChem.
GLP1R ag: GLP-1 receptor (human) agonism. P43220. HEK293 GLP-1R CRE-luciferase, luminescence, 4-6 h; cells express a hypersensitive GLP-1R form. Potency, µM (highest dose often 45.6 µM), inactives show at the top dose activation, hits mostly activators. actives 0.007% (n = 380,000); further: % of control where 0% means no effect
HEK293 tox: cytotoxic in the GLP-1 receptor inverse agonist counter-screen; HEK293 cAMP-luciferase reporter cells, luminescence, 24 h; Potency, µM (top dose mostly 38.3 µM), for inactives: top-dose activity change, negative = inhibition, most hits filed as inhibitors; actives 0.13% (n = 410,000); AID 624418;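 further: loss of luciferase light is scored as toxicity; on the % scale 0 is the no-effect control and ±100 the full control effect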
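MLSMR compounds, 24 hr on cells at 37 deg C/5% CO2; luminescence after luciferase reagent (12 min RT). Inhibition counted as the undesired cytotoxic outcome.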
IDH1 R132H inh: inhibitors of human mutant IDH1 R132H; O75874; IDH1-R132H enzyme, NADPH consumption, diaphorase/resazurin fluorescence; Potency, µM (top dose mostly 76.6 µM), for the others: at the top dose activity change, negative = inhibition, actives largely listed as inhibitors; actives 0.093% (n = 390,000); AID 602179; further: on the % scale 0 is the no-effect control and ±100 the full control effect; nearly all actives have a fitted effect of over 65% in size
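IDH1-R132H (0.5 ug/mL) preincubated 30 min with compound, then NADPH (0.016 mM) and alpha-KG (2 mM) added; 80 min at RT, pH 7.5. Remaining NADPH coupled via diaphorase/resazurin to fluorescence (540/590 nm); concentration-response curves normalized to no-enzyme control.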
TrxR1 inh: inhibitors of rat thioredoxin reductase 1; Potency, µM (titrated, usually from 114 µM), inactives show at the highest dose activity change, negative = inhibition, actives largely listed as inhibitors; actives 1% (n = 390,000); recombinant rTrxR1, NADPH fluorescence consumption, selenite substrate; further: on the % scale 0 is the no-effect control and ±100 the full control effect; nearly all actives have a fitted effect of over 65% in size
Target sequence (O89049 whole entry, looked up): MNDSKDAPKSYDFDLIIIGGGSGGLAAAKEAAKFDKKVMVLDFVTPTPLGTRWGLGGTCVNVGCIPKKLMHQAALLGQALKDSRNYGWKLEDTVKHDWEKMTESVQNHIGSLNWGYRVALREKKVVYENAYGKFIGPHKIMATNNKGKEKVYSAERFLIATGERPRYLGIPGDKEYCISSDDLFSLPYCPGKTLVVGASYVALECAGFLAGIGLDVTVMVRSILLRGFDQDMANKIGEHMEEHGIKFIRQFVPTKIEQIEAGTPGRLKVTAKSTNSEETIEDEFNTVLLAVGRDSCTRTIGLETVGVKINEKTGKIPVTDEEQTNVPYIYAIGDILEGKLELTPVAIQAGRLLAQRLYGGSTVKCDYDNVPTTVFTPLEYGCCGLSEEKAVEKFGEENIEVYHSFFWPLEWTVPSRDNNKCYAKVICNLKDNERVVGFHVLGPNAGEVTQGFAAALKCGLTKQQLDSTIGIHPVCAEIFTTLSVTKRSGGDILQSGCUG
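Rat TrxR1 (90 nM in the dispensed reagent) was pre-reduced with 400 uM NADPH for 5 min at room temperature, then incubated with compound for 15 min. After 400 uM selenite was added, NADPH fluorescence (Ex 340/Em 450 nm) was followed for 8 min.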
GLP1R inv ag: GLP-1 receptor (human) inverse agonism. P43220. HEK293 GLP-1R CRE-luciferase, luminescence, 24 h; GLP-1R form is constitutively active. Potency, µM (highest dose often 38.3 µM), for inactives: at the top dose activity change, negative = inhibition, usual class: inhibitors. actives 1.6% (n = 410,000). AID 624417; further: on the % scale 0 is the no-effect control and ±100 the full control effect; nearly all actives have a fitted effect of over 55% in size
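Constitutively active GLP-1R drives a cAMP-responsive luciferase in stably transfected HEK293 cells; test compounds are added after overnight (12 h) attachment and left 24 hr, and signal loss in luminescence marks inhibition.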
TrxR1 substrate: is turned over as a substrate by rat TrxR1; O89049; purified TrxR1 substrate turnover, NADPH consumption readout; Potency, µM (top dose mostly 114 µM), inactives show top-dose activity change, negative = substrate turnover; actives 0.01% (n = 390,000); further: on the % scale 0 is the no-effect control and ±100 the full control effect; nearly all actives have a fitted effect of over 50% in size
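Rat TrxR1, dispensed at 90 nM, was prereduced with 400 uM NADPH (final) for 5 min at ~22 deg C, then incubated with compound 15 min before 400 uM selenite. A first-read NADPH fluorescence drop versus no-compound background flagged substrates.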
An asterisk follows results filed as active; [ ] = another dose, or the depositor's remark. In the library only some 2.7% were active in any assay of this set; here they are far more common. The call rests on the fitted dose curve; in most records, active means well fitted curve in the direction sought with a large enough effect; inconclusive means small, poorly fitted or top-dose-only effect, or another doubt; inactive means no such curve, though single readings can be large; an effect the other way counts as inactive or inconclusive. Potency means the concentration at half of the fitted maximal effect.

Results for O=C1COc2ccc(C(=O)COC(=O)/C=C/c3ccco3)cc2N1 ?
GLP1R ag: 2.6%; HEK293 tox: -12.5%; IDH1 R132H inh: 2.9%; TrxR1 inh: 50.1µM*; GLP1R inv ag: -0.5%; TrxR1 substrate: -0.7%

Results for CCOC(=O)c1c(-c2ccccc2)oc2ccc(OC(C)C(=O)O)cc12 (configuration not stated) ?
GLP1R ag: 4.7%; HEK293 tox: 7.3%; IDH1 R132H inh: -9.6%; TrxR1 inh: 99.0%; GLP1R inv ag: 16.2%; TrxR1 substrate: 323.5%

How did Cc1c(C(=O)Nc2ccc(F)c(C(F)(F)F)c2)sc2nc(-c3ccccc3)cn12 do in these assays?
HEK293 tox: 3.4%; IDH1 R132H inh: -2.2%; TrxR1 inh: 12.4%[57.1 µM]; GLP1R inv ag: -3.2%; TrxR1 substrate: 2.8%[57.1 µM]

Results for CC(C)NC(=S)N/N=C/c1c[nH]c2ccccc12 ?
GLP1R ag: 21.2%; HEK293 tox: 10µM*; IDH1 R132H inh: -0.4%; TrxR1 inh: -20.4%; GLP1R inv ag: inconclusive; TrxR1 substrate: -9.1%

Results for O=C1CSc2ccccc2N1Cc1ccccc1F ?
GLP1R ag: 5.1%; HEK293 tox: -1.6%; IDH1 R132H inh: 9.4%; TrxR1 inh: 7.4%[11.4 µM]; GLP1R inv ag: -19.3%; TrxR1 substrate: 7.3%[11.4 µM]

Results for COC(=O)c1ccc([C@@H]2Nc3c(OC)ccc(C)c3[C@@H]3C=CC[C@@H]32)cc1 ?
HEK293 tox: 2.6%; IDH1 R132H inh: 9.2%; TrxR1 inh: 56.2µM*; GLP1R inv ag: 10.6%; TrxR1 substrate: -0.1%

Results for Cn1c(=O)c([N+](=O)[O-])c(Cl)c2ccccc21 ?
GLP1R ag: -24.5%; HEK293 tox: 5.6%[0.307 µM]; IDH1 R132H inh: -3.8%; TrxR1 inh: 2.24µM*; GLP1R inv ag: 5.8%[0.307 µM]; TrxR1 substrate: 7.9%[57.1 µM]

How did Cc1c(C(=O)N(C)C)sc2c1c(=O)n(-c1ccc(Cl)c(Cl)c1)c(=O)n2CC(=O)Nc1ccc(Br)cc1F do in these assays?
TrxR1 inh: 14.7%[57.1 µM]; TrxR1 substrate: 4.4%[57.1 µM]

How did O=S(=O)(c1ccc(F)cc1)N1CCN(c2nc(-c3ccc(F)cc3)nc3cc(Cl)ccc23)CC1 do in these assays?
TrxR1 inh: 28.7%; TrxR1 substrate: 3.2%

What do the screens show for `O=C(CNc1cccc(Cl)c1)NNC(=S)NCc1ccccc1`?
GLP1R ag: -2.1%; HEK293 tox: -6.8%[0.307 µM]; IDH1 R132H inh: 0.0%; TrxR1 inh: 12.3%[57.1 µM]; GLP1R inv ag: -11.2%[0.307 µM]; TrxR1 substrate: -12.2%

How did COc1ccc2nc(Cl)cc(Cl)c2c1 do in these assays?
GLP1R ag: 9.8%; HEK293 tox: 3.1%; IDH1 R132H inh: -8.4%; TrxR1 inh: 27.0%; GLP1R inv ag: -0.5%; TrxR1 substrate: 10.8%

How did COc1ccc(Cl)cc1NC(=O)NCCc1c(C)nn(C)c1C do in these assays?
HEK293 tox: -4.6%; IDH1 R132H inh: -7.4%; TrxR1 inh: 6.5%[57.1 µM]; GLP1R inv ag: -5.2%; TrxR1 substrate: 3.4%[57.1 µM]

What do the screens show for `COc1cc(Cl)c(S(=O)(=O)N2CCCC2)cc1Cl`?
GLP1R ag: 9.6%; HEK293 tox: 2.2%; IDH1 R132H inh: 3.8%; TrxR1 inh: 26.0%; GLP1R inv ag: -26.1%; TrxR1 substrate: 0.8%

What do the screens show for `CCOC(=O)c1cnc(-n2nc(C)cc2C)nc1NC1CCCC1`?
GLP1R ag: 16.7%; HEK293 tox: inconclusive; IDH1 R132H inh: 5.8%; TrxR1 inh: 36.4%[57.1 µM]; GLP1R inv ag: 2.51µM*; TrxR1 substrate: -8.3%[57.1 µM]

How did CCOC(=O)[C@H](CCc1ccccc1)NC(C)C(=O)N1CC2(CC1C(=O)O)SCCS2 (some centres not stated) do in these assays?
GLP1R ag: -4.3%
